# Data taken from the supplement of paper PMC10681739.
# Key:
# [1] = molecular target: RUNX1 (UniProt Q01196); assay: RUNX1 binding intensity (PBM fluorescence) in presence of ETS1, normalised to RUNX1-only experiment (arbitrary fluorescence units); higher = stronger binding; settings: RUNX1 concentration 2 nM; ETS1 concentration 25 nM
# Description: (§1)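 Cooperative gcPBM on 36-bp genomic probes with neighbouring ETS1 and RUNX1 sites. Recombinant human RUNX1 (2 nM) was incubated alone or with ETS1 (25 nM) and detected with anti-RUNX1 antibody plus Alexa488 secondary. Values are medians over 4 replicate spots; the RUNX1+ETS1 data were normalised to the RUNX1-only data. The probes sit in constant array flanks that are not printed.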
# [2] = molecular target: T1, ETS1 (UniProt P14921); assay: ETS1 binding intensity (PBM fluorescence), ETS1 alone (arbitrary fluorescence units); higher = stronger binding; settings: ETS1 concentration 1 nM; RUNX1 concentration 0 nM
# T1 sequence: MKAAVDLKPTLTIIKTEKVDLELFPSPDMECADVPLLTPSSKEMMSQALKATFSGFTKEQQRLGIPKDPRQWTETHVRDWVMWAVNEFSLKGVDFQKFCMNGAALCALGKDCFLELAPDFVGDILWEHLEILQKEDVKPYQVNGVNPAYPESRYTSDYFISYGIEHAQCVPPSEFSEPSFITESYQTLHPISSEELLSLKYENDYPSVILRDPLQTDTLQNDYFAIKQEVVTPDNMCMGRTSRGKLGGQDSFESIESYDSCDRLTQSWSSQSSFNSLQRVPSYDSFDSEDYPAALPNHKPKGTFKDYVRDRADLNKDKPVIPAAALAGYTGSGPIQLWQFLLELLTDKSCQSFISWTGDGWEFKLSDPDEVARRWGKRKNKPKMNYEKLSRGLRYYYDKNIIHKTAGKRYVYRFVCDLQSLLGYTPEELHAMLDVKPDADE
# [3] = molecular target: RUNX1 (UniProt Q01196); assay: RUNX1 binding intensity (PBM fluorescence), RUNX1 alone (arbitrary fluorescence units); higher = stronger binding; settings: RUNX1 concentration 2 nM; ETS1 concentration 0 nM
# Description: as §1
# 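Wherever RUNX1 binding intensity (PBM fluorescence) in presence of ETS1, normalised to RUNX1-only experiment is given: Full-length recombinant human ETS1 or RUNX1 bound to double-stranded 36-bp genomic probes on microarrays, detected by protein-specific primary antibody and Alexa488 secondary, spot fluorescence as median of four replicate spots.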
# 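Wherever RUNX1 binding intensity (PBM fluorescence), RUNX1 alone is given: Full-length recombinant human RUNX1 bound to double-stranded 36-bp genomic probes on a high-density microarray, scored as Alexa488 fluorescence per spot via anti-RUNX1 antibody, median of four replicate spots.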
# RUNX1, sequence (Q01196 whole entry): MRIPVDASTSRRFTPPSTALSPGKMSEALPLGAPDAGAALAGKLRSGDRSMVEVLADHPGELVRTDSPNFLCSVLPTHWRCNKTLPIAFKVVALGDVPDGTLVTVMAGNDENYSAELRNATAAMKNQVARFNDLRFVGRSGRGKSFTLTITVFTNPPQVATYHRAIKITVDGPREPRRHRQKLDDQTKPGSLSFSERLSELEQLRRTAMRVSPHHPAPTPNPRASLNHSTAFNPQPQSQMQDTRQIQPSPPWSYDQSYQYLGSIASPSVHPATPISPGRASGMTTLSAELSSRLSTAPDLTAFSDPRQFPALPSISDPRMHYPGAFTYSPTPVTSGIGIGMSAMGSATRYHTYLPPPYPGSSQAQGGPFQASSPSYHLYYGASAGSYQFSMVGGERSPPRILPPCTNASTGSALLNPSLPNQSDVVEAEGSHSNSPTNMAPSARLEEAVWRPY
sequence,measurement,setting,value
TTGATTGGAGCAGGATGTGGTCAGAACAGTATGCAG,RUNX1 binding intensity,[1],4860
CGTACGCGCACTTCCGGTCTTTGTGGCTTGCAGCTC,ETS1 binding intensity,[2],18000
same,RUNX1 binding intensity,[3],853
same,RUNX1 binding intensity,[1],2610
CTGCCGCGACAGACAGGATGTGGCTTCTGCTCTGTC,ETS1 binding intensity,[2],8750
same,RUNX1 binding intensity,[3],610
same,RUNX1 binding intensity,[1],1960
AGGACGGGCGGAAGTGGCTGCGGTGGATGGTGGGAG,ETS1 binding intensity,[2],4180
same,RUNX1 binding intensity,[3],797
same,RUNX1 binding intensity,[1],3180
CCGATTTCCCCGGACGTGGTGAGACCGCGCTTCGTC,ETS1 binding intensity,[2],591
same,RUNX1 binding intensity,[3],835
same,RUNX1 binding intensity,[1],1280
GAAGTGAGGTCAGGATGTGGTGGGTGACCCCTGAAA,ETS1 binding intensity,[2],911
same,RUNX1 binding intensity,[3],768
same,RUNX1 binding intensity,[1],1090
TGAGTCACATCCTGCAGGGCTGCGGTATCCTGGCTT,ETS1 binding intensity,[2],773
same,RUNX1 binding intensity,[3],928
same,RUNX1 binding intensity,[1],3310
TCTCTTCCTGTGATGGAAATACATTGAGGTTTGCGA,ETS1 binding intensity,[2],523
same,RUNX1 binding intensity,[3],787
same,RUNX1 binding intensity,[1],1740
AGCCGCCACTTCCTGTCTCTGCGGGTGCATGCTCTT,ETS1 binding intensity,[2],3730
same,RUNX1 binding intensity,[3],863
same,RUNX1 binding intensity,[1],3580
AATGAAGGAGGGGCAGGATGTGGTCTTGGTGAATCA,ETS1 binding intensity,[2],2520
same,RUNX1 binding intensity,[3],746
same,RUNX1 binding intensity,[1],1440
GCCGCCTCTTCCTGTGTTGCAAACCACAGGTCCACC,ETS1 binding intensity,[2],1250
same,RUNX1 binding intensity,[3],1570
same,RUNX1 binding intensity,[1],4540
CTCAGGGTACCAGGATGTGGTTTAGCTTAGGGGTGG,ETS1 binding intensity,[2],1840
same,RUNX1 binding intensity,[3],980
same,RUNX1 binding intensity,[1],2310
GGGTCGCGGCCTTCCGGCGAACGCGGTTACCGTGGA,ETS1 binding intensity,[2],555
same,RUNX1 binding intensity,[3],853
same,RUNX1 binding intensity,[1],1380
AACAGGCAAAGGACAGGATGTGGTGAGCGTCGGCCC,ETS1 binding intensity,[2],4150
same,RUNX1 binding intensity,[3],774
same,RUNX1 binding intensity,[1],3040
CCTGCCTGACCGGAAGTGCCCGCAACCCCACCGACC,ETS1 binding intensity,[2],20600
same,RUNX1 binding intensity,[3],1180
same,RUNX1 binding intensity,[1],2870
CTGCCTTTCCTGCTAGGGTACAAACCACAGCCTTAG,ETS1 binding intensity,[2],369
same,RUNX1 binding intensity,[3],1360
same,RUNX1 binding intensity,[1],1640
ACTGAACAAACCGGATGTGGTTGCCACCTGCAATCT,ETS1 binding intensity,[2],19800
same,RUNX1 binding intensity,[3],848
same,RUNX1 binding intensity,[1],21800
AGAATCGCATCAGGATGTGGTGAGGGAGCACATTTG,ETS1 binding intensity,[2],948
same,RUNX1 binding intensity,[3],713
same,RUNX1 binding intensity,[1],969
GTAGGGAAGACGGGATGTGGGTTTTCAGCCGTGGCC,ETS1 binding intensity,[2],1220
same,RUNX1 binding intensity,[3],730
same,RUNX1 binding intensity,[1],2520
GGACCGGTGTCTGGCGGATGCGGTCGTGAAGATAGG,ETS1 binding intensity,[2],1200
same,RUNX1 binding intensity,[3],710
same,RUNX1 binding intensity,[1],1130
TCACATTTTGCCGGATGTGGGTTGAGGGCATGCTGC,ETS1 binding intensity,[2],6680
same,RUNX1 binding intensity,[3],773
same,RUNX1 binding intensity,[1],8730
ATCAGAGCGGAAATCTCAGTCTTGTGTGGGGACCTG,ETS1 binding intensity,[2],1960
same,RUNX1 binding intensity,[3],647
same,RUNX1 binding intensity,[1],919
TGGGGAACGCTGCGGATGCTGCGGTAAACCATGCGA,ETS1 binding intensity,[2],643
same,RUNX1 binding intensity,[3],1040
same,RUNX1 binding intensity,[1],1700
TCAGGGGAGCGAGCAGGAAGTGGTAAGATTTGATAG,ETS1 binding intensity,[2],3680
same,RUNX1 binding intensity,[3],696
same,RUNX1 binding intensity,[1],1230
AGGCTGTGTGAAGGATGTGGTCAGGCGGAGGCCAGG,ETS1 binding intensity,[2],604
same,RUNX1 binding intensity,[3],921
same,RUNX1 binding intensity,[1],1600
GCCCAGGGCGGCCGGAAGTTTGCGGGGCGGGGCGGA,ETS1 binding intensity,[2],8880
same,RUNX1 binding intensity,[3],754
same,RUNX1 binding intensity,[1],1480
CCTGTTGATAAAACAGGATGTGGTAAAGAAGCTGGC,ETS1 binding intensity,[2],9030
same,RUNX1 binding intensity,[3],830
same,RUNX1 binding intensity,[1],10300
AACAGACAGGATGTGGCCTCTGCCAAAACCACCATC,ETS1 binding intensity,[2],3250
same,RUNX1 binding intensity,[3],869
same,RUNX1 binding intensity,[1],2310
CAGCTGACAGGAAGGAGAGAACCACAGACAGTGCGA,ETS1 binding intensity,[2],782
same,RUNX1 binding intensity,[3],801
same,RUNX1 binding intensity,[1],1260
CTTAGAGTACCAGGATGTGGTTTGGCCTGGGGGTGG,ETS1 binding intensity,[2],1790
same,RUNX1 binding intensity,[3],1000
same,RUNX1 binding intensity,[1],1800
TGCAGTCGTGAAAAAGGAAGTGGTTAAAGTGGCTAC,ETS1 binding intensity,[2],3680
same,RUNX1 binding intensity,[3],753
same,RUNX1 binding intensity,[1],1600
GCAGCTCTGGCAGGATGCGGTTAAATATGTAGCCAC,ETS1 binding intensity,[2],2030
same,RUNX1 binding intensity,[3],2690
same,RUNX1 binding intensity,[1],11300
GTGGTCTCTGCCACTTCCTGTGGTGTAAACAGTCTC,ETS1 binding intensity,[2],2680
same,RUNX1 binding intensity,[3],843
same,RUNX1 binding intensity,[1],2890
GGGTGCTTCCTATAAACAATGACTCATTACCGCACT,ETS1 binding intensity,[2],425
same,RUNX1 binding intensity,[3],920
same,RUNX1 binding intensity,[1],976
TCCAGCTCCACAGGATGTGGTGAGTGAAGCAGCAAG,ETS1 binding intensity,[2],2590
same,RUNX1 binding intensity,[3],694
same,RUNX1 binding intensity,[1],2380
TCAGGGGTGGGAGGAAGTGGTTAGGATCAGCCTGGG,ETS1 binding intensity,[2],1910
same,RUNX1 binding intensity,[3],776
same,RUNX1 binding intensity,[1],2680
TGCAAAAAAACAGGAAACACCCAGCCGCAAATTATA,ETS1 binding intensity,[2],1740
same,RUNX1 binding intensity,[3],863
same,RUNX1 binding intensity,[1],1230
AAGGCAAACAGGAAATCATAACCACAAACCAGGAAC,ETS1 binding intensity,[2],2960
same,RUNX1 binding intensity,[3],2880
same,RUNX1 binding intensity,[1],21700
AGATGAGGAAGTTGGGGTTTAGAGTGGTTAAACTGT,ETS1 binding intensity,[2],502
same,RUNX1 binding intensity,[3],698
same,RUNX1 binding intensity,[1],1020
TGAGCCCTACTTCCGGTGGTGCTGTGGTCTGCCCCT,ETS1 binding intensity,[2],10700
same,RUNX1 binding intensity,[3],786
same,RUNX1 binding intensity,[1],2330
AGGTCGCCCTCCGGATGCGGTCCCCACACCGCCTGC,ETS1 binding intensity,[2],1870
same,RUNX1 binding intensity,[3],857
same,RUNX1 binding intensity,[1],1490
GTATCACTTCCTGTTTTCCTCTGTGGCTTACTGCTG,ETS1 binding intensity,[2],3310
same,RUNX1 binding intensity,[3],1300
same,RUNX1 binding intensity,[1],3210
